Results filed as inconclusive are left out. A call without a number means that no potency is given here. Active and inactive are the calls of the source. Calls come from the whole dose curve; as a rule, active = well fitted inhibition curve with a large enough effect; inconclusive = small, poorly fitted or top-dose-only effect; inactive = flat fitted curve, though single readings scatter.
Experiments:
Experiment in all cases: qHTS profiling for inhibitors of Plasmodium falciparum proliferation (AID 504749); note: nearly all actives have a fitted effect of over 60% in size
Details in all cases: P. falciparum in erythrocytes, SYBR Green DNA, 72 h; series mostly up to 28.7 µM
[1] = tested on: AA1029
How it was run: (§1)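 Each compound contacts P. falciparum-infected red blood cells for 72 h at 37 C; lysis buffer (Tris, EDTA, saponin, Triton X, SYBR Green I) is added and fluorescence measured next morning; values normalized to controls.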

[2] = tested on: AS120
How it was run: as §1

[3] = tested on: ATS189
How it was run: as §1

[4] = tested on: ATS95
How it was run: as §1

[5] = tested on: C2A
How it was run: as §1

[6] = tested on: CP185
How it was run: as §1

[7] = tested on: CP191
How it was run: as §1

[8] = tested on: CP192
How it was run: as §1

[9] = tested on: CP194
How it was run: as §1

[10] = tested on: CP201
How it was run: as §1

[11] = tested on: CP203
How it was run: as §1

[12] = tested on: CP211
How it was run: as §1

[13] = tested on: CP215
How it was run: as §1

[14] = tested on: CP217
How it was run: as §1

[15] = tested on: CP237
How it was run: as §1

[16] = tested on: CP238
How it was run: as §1

[17] = tested on: CP250
How it was run: as §1

[18] = tested on: CP252
How it was run: as §1

[19] = tested on: CP256
How it was run: as §1

[20] = tested on: CP247
How it was run: as §1
Potency is the fitted concentration of half-maximal effect.

Structure (SMILES)	Potency [1]	Potency [2]	Potency [3]	Potency [4]	Potency [5]	Potency [6]	Potency [7]	Potency [8]	Potency [9]	Potency [10]	Potency [11]	Potency [12]	Potency [13]	Potency [14]	Potency [15]	Potency [16]	Potency [17]	Potency [18]	Potency [19]	Potency [20]
O=C(O)[C@@H]1CSCN1	inactive	inactive	inactive	inactive	inactive	inactive	inactive	inactive	inactive	inactive	inactive	inactive	inactive	inactive	inactive	inactive	inactive	inactive	inactive	
CCCCc1ncc(/C=C(\Cc2cccs2)C(=O)O)n1Cc1ccc(C(=O)O)cc1	inactive	inactive	inactive	inactive	inactive	inactive	inactive	inactive	inactive	inactive	inactive	inactive	inactive	inactive	inactive	inactive	inactive	inactive	inactive	inactive
O=S(=O)(O)NC1CCCCC1	inactive	inactive	inactive	inactive	inactive	inactive	inactive	inactive	inactive	inactive	inactive	inactive	inactive	inactive	inactive	inactive		inactive	inactive	inactive
Cn1c(=O)c2c(ncn2CC2OCCO2)n(C)c1=O	inactive	inactive	inactive	inactive	inactive	inactive	inactive	inactive	inactive	inactive	inactive	inactive	inactive	inactive	inactive	inactive	inactive	inactive	inactive	inactive
CC(=O)NC(Cc1ccccc1)C(=O)O (stereo not given)	inactive	inactive	inactive	inactive	inactive	inactive	inactive	inactive	inactive	inactive	inactive	inactive	inactive	inactive	inactive	inactive	inactive	inactive	inactive	
C#CCN(C)Cc1ccccc1	inactive	inactive	inactive	inactive	inactive	inactive	inactive	inactive	inactive	inactive	inactive	inactive		inactive	inactive	inactive	inactive	inactive	inactive	inactive
COc1cc(C(=O)N2CCOCC2)cc(OC)c1OC	inactive	inactive	inactive	inactive	inactive	inactive	inactive	inactive	inactive	inactive		inactive	inactive	inactive	inactive	inactive	inactive	inactive	inactive	inactive
OCc1cc(C(O)CNCCCCCCOCCCCc2ccccc2)ccc1O (stereo not given)	inactive	inactive	inactive	inactive	inactive	inactive		inactive	inactive	inactive				inactive		inactive	inactive	inactive		inactive
NCCNCCNCCN	inactive	inactive	inactive		inactive	inactive	inactive	inactive	inactive	inactive	inactive	inactive		inactive	inactive	inactive	inactive	inactive	inactive	inactive
O=c1cc[nH]c(=O)[nH]1	inactive	inactive	inactive	inactive	inactive	inactive	inactive	inactive	inactive	inactive		inactive	inactive	inactive	inactive	inactive	inactive	inactive	inactive	inactive
CC1(C)CO[C@@H](CC(=O)O)CN1	inactive	inactive	inactive	inactive	inactive	inactive	inactive	inactive	inactive	inactive		inactive	inactive	inactive	inactive	inactive	inactive	inactive	inactive	inactive
CCCn1cnc2c1c(=O)n(CCCCC(C)=O)c(=O)n2C	inactive	inactive	inactive	inactive	inactive	inactive	inactive	inactive	inactive	inactive		inactive	inactive	inactive	inactive	inactive	inactive	inactive	inactive	inactive
Oc1cn2c(n1)Nc1ccc(Cl)c(Cl)c1C2	inactive	inactive	inactive	inactive	inactive	inactive	inactive	inactive	inactive			inactive	inactive	inactive	inactive	inactive	inactive	inactive	inactive	inactive
OCC(O)CN1CCN(c2ccccc2)CC1 (stereo not given)	inactive	inactive	inactive	inactive	inactive	inactive	inactive	inactive	inactive	inactive		inactive	inactive	inactive	inactive	inactive	inactive	inactive	inactive	inactive
Cc1cccc(Nc2cc(Cl)nc(SCC(=O)O)n2)c1C	inactive	inactive	inactive	inactive	inactive	inactive	inactive	inactive	inactive	inactive		inactive	inactive	inactive	inactive	inactive	inactive	inactive	inactive	inactive
O=C1c2c(O)cccc2Cc2cccc(O)c21	inactive	inactive	inactive	inactive	inactive	inactive	inactive	inactive	inactive	inactive		inactive	inactive	inactive	inactive	inactive	inactive	inactive	inactive	inactive
O=C(O)CC(O)C(=O)O (stereo not given)	inactive	inactive	inactive	inactive	inactive	inactive	inactive	inactive	inactive	inactive		inactive	inactive	inactive	inactive	inactive	inactive	inactive	inactive	inactive
CC1(C)OC(=O)NC1=O	inactive	inactive	inactive	inactive	inactive	inactive	inactive	inactive	inactive	inactive		inactive		inactive	inactive	inactive	inactive	inactive	inactive	inactive
Nc1ccc(S(=O)(=O)Nc2nccs2)cc1	inactive	inactive	inactive	inactive	inactive	inactive	inactive	inactive	inactive	inactive		inactive	inactive	inactive	inactive	inactive	inactive	inactive	inactive	inactive
CC1=C(/C=C/C(C)=C/C=C/C(C)=C/C(=O)O)C(C)(C)CCC1	inactive	inactive	inactive	inactive	inactive	inactive	inactive	inactive	inactive	inactive		inactive	inactive	inactive	inactive	inactive	inactive	inactive	inactive	inactive

Structure (SMILES)	Potency [1]	Potency [2]	Potency [3]	Potency [4]	Potency [5]	Potency [6]	Potency [7]	Potency [8]	Potency [9]	Potency [10]	Potency [11]	Potency [12]	Potency [13]	Potency [14]	Potency [15]	Potency [16]	Potency [17]	Potency [18]	Potency [19]	Potency [20]
CC1=C(CC(=O)O)c2cc(F)ccc2/C1=C\c1ccc(S(C)=O)cc1 (stereo not given)	inactive	inactive	inactive	inactive	inactive	inactive	inactive	inactive	inactive	inactive		inactive	inactive	inactive	inactive	inactive	inactive	inactive	inactive	inactive
COc1ccc(Cl)cc1C(=O)NCCc1ccc(S(=O)(=O)NC(=O)NC2CCCCC2)cc1	inactive	inactive	inactive	inactive	inactive	inactive	inactive	inactive	inactive	inactive		inactive		inactive	inactive	inactive	inactive	inactive	inactive	inactive
[O-][n+]1cccc(CO)c1	inactive	inactive	inactive	inactive	inactive	inactive	inactive	inactive	inactive	inactive		inactive	inactive	inactive	inactive	inactive	inactive	inactive	inactive	inactive
Cc1ccc(C(C)C)cc2c(C)ccc1-2	inactive	inactive	inactive	inactive	inactive	inactive	inactive	inactive	inactive	inactive		inactive		inactive	inactive	inactive	inactive	inactive	inactive	inactive
COC(=O)C1=C(C)NC(C)=C(C(=O)OC)C1c1ccccc1[N+](=O)[O-]	inactive	inactive	inactive	inactive	inactive	inactive	inactive	inactive	inactive	inactive		inactive	inactive	inactive	inactive	inactive		inactive	inactive	
CC(=O)Oc1ccc(C2(c3ccc(OC(C)=O)cc3)C(=O)Nc3ccccc32)cc1	inactive	inactive	inactive	inactive	inactive	inactive	inactive	inactive	inactive	inactive		inactive	inactive	inactive	inactive	inactive	inactive	inactive	inactive	inactive
NC(CSCC(=O)O)C(=O)O (stereo not given)	inactive	inactive	inactive	inactive	inactive	inactive	inactive	inactive	inactive	inactive		inactive		inactive	inactive	inactive	inactive	inactive	inactive	inactive
CCn1cc(C(=O)O)c(=O)c2cnc(N3CCNCC3)nc21	inactive	inactive	inactive	inactive	inactive	inactive	inactive	inactive	inactive	inactive		inactive		inactive	inactive	inactive	inactive	inactive	inactive	inactive
CC(=O)c1ccc2c(c1)N(CCCN(C)C)c1ccccc1S2	inactive	inactive	inactive	inactive	inactive	inactive	inactive	inactive		inactive		inactive	inactive	inactive	inactive	inactive	inactive	inactive	inactive	inactive
O=C(CCCN1CCN(c2ccccn2)CC1)c1ccc(F)cc1	inactive	inactive	inactive	inactive	inactive	inactive	inactive	inactive	inactive	inactive		inactive	inactive	inactive	inactive	inactive	inactive	inactive	inactive	inactive
CCN(CC)CCNC(=O)c1cc(Cl)c(N)cc1OC	inactive	inactive	inactive	inactive	inactive	inactive	inactive	inactive	inactive	inactive		inactive	inactive	inactive	inactive	inactive	inactive	inactive	inactive	inactive
Oc1cccc(O)c1	inactive	inactive	inactive	inactive	inactive	inactive	inactive	inactive	inactive	inactive		inactive	inactive	inactive	inactive	inactive	inactive	inactive	inactive	inactive
NC(=O)NC(=O)Cc1ccccc1	inactive	inactive	inactive	inactive	inactive	inactive	inactive	inactive	inactive	inactive		inactive	inactive	inactive	inactive	inactive	inactive	inactive	inactive	inactive
CC12CCC(CC1)C(C)(C)O2	inactive	inactive	inactive	inactive	inactive	inactive	inactive	inactive	inactive	inactive		inactive	inactive	inactive	inactive	inactive	inactive	inactive	inactive	inactive
Nc1nc2c(ncn2CCC(CO)CO)c(=O)[nH]1	inactive	inactive	inactive	inactive	inactive	inactive	inactive	inactive	inactive	inactive		inactive	inactive	inactive	inactive	inactive	inactive	inactive	inactive	inactive
CCN(CC)CCNC(=O)c1c(C)[nH]c(/C=C2\C(=O)Nc3ccc(F)cc32)c1C	8.91 µM (active)	7.08 µM (active)	8.91 µM (active)	7.08 µM (active)	11.2 µM (active)	7.08 µM (active)	7.94 µM (active)				10.7 µM (active)	10.7 µM (active)		11.2 µM (active)	8.91 µM (active)	7.94 µM (active)	14.1 µM (active)	7.94 µM (active)	11.2 µM (active)	10 µM (active)
COc1ccccc1O	inactive	inactive	inactive	inactive	inactive	inactive	inactive	inactive	inactive	inactive		inactive	inactive	inactive	inactive	inactive	inactive	inactive	inactive	inactive
CCC(=O)Nc1ccc(O)cc1	inactive	inactive	inactive	inactive	inactive	inactive	inactive	inactive	inactive	inactive		inactive	inactive	inactive	inactive	inactive	inactive	inactive	inactive	inactive
CC[C@@]1(c2ccccc2)NC(=O)N(C)C1=O	inactive	inactive	inactive	inactive	inactive	inactive	inactive	inactive	inactive	inactive		inactive	inactive	inactive	inactive	inactive	inactive	inactive	inactive	inactive

From PubChem BioAssay (NCATS)
